{"source": "paper PMC7862700", "about": "“An all-to-all approach to the identification of sequence-specific readers for epigenetic DNA modifications on cytosine”", "experiment_in_all_cases": "DAPPL (digital affinity profiling via proximity ligation, sequencing); 10 mM Tris-HCl pH 7.5, 50 mM NaCl, 1 mM DTT, 4% glycerol, room temperature, 30 min; GST-TFs on glutathione beads, 16-mer random dsDNA library, 0.1% formaldehyde crosslink after washing; high values mean tight binding", "key": {"FEV": {"target": "T1, FEV (Homo sapiens, UniProt Q99581 1-238)", "T1 sequence": "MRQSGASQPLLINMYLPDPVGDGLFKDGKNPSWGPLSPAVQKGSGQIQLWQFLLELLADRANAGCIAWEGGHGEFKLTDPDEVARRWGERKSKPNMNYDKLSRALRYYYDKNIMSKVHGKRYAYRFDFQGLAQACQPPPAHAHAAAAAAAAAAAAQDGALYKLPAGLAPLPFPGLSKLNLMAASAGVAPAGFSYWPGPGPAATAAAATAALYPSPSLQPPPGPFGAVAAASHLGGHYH", "details": "protein: recombinant; tags: N-terminal GST; dsDNA, one strand shown", "how_it_was_run": "(§1)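 Human transcription factors fused to GST were expressed in yeast, captured on glutathione beads, given DNA barcodes and pooled with a GST-only negative control. Pools were incubated with 200 nmole of a 16-mer random double-stranded DNA library in Tris/NaCl/DTT/glycerol buffer at room temperature for 30 min. They were then washed, crosslinked with 0.1% formaldehyde, proximity-ligated (BsaI/T4 ligase, 1 h, 37 °C), PCR-amplified and sequenced on an Illumina NextSeq500. Binding signal is each 6-mer's read frequency for a factor divided by its frequency for the GST control.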"}, "ETV5": {"target": "ETV5 (Homo sapiens, UniProt P41161 1-510)", "sequence (P41161 whole entry)": "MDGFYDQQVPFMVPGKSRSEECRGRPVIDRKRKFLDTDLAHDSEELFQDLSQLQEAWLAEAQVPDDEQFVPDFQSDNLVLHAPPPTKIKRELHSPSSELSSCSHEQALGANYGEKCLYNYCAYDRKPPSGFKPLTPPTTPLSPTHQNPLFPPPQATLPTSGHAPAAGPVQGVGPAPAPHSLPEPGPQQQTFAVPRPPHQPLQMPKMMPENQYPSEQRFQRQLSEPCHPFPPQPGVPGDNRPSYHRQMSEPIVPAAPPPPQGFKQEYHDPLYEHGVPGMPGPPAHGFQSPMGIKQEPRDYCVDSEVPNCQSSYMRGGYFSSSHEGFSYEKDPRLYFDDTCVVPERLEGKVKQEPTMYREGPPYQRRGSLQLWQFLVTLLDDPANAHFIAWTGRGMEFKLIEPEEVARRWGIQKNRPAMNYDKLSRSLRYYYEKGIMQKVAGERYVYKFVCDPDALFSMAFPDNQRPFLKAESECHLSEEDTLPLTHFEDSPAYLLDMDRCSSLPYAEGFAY", "details": "protein: recombinant; tags: N-terminal GST; dsDNA, one strand shown", "how_it_was_run": "as §1"}, "HSF1": {"target": "HSF1 (Homo sapiens, UniProt Q00613 1-529)", "sequence (Q00613 whole entry)": "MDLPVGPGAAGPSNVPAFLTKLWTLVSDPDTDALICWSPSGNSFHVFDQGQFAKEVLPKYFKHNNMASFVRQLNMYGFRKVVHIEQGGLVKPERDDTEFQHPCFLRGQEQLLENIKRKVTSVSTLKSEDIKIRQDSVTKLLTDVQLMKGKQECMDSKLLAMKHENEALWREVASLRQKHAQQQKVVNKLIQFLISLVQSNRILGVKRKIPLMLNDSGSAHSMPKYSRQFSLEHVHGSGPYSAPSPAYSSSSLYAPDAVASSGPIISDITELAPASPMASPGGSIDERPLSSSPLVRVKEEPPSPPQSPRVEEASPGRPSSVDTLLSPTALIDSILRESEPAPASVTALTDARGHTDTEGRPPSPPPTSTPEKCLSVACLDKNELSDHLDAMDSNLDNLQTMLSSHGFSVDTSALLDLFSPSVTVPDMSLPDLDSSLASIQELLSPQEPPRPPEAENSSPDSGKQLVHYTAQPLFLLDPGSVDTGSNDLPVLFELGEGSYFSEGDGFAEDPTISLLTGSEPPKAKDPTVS", "details": "protein: recombinant; tags: N-terminal GST; chain copies: 3; dsDNA, one strand shown", "how_it_was_run": "as §1"}, "SPIC": {"target": "T2, SPIC (Homo sapiens, UniProt Q8N5J4 1-248)", "T2 sequence": "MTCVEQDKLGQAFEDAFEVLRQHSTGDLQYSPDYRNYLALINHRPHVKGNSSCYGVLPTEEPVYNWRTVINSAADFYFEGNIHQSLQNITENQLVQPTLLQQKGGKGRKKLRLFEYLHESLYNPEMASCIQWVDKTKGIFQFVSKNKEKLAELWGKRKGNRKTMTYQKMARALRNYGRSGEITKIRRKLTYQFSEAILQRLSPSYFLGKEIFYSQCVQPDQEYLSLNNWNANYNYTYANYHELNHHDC", "details": "protein: recombinant; tags: N-terminal GST; dsDNA, one strand shown", "how_it_was_run": "as §1"}, "ELF4": {"target": "ELF4 (Homo sapiens, UniProt Q99607 1-663)", "sequence (Q99607 whole entry)": "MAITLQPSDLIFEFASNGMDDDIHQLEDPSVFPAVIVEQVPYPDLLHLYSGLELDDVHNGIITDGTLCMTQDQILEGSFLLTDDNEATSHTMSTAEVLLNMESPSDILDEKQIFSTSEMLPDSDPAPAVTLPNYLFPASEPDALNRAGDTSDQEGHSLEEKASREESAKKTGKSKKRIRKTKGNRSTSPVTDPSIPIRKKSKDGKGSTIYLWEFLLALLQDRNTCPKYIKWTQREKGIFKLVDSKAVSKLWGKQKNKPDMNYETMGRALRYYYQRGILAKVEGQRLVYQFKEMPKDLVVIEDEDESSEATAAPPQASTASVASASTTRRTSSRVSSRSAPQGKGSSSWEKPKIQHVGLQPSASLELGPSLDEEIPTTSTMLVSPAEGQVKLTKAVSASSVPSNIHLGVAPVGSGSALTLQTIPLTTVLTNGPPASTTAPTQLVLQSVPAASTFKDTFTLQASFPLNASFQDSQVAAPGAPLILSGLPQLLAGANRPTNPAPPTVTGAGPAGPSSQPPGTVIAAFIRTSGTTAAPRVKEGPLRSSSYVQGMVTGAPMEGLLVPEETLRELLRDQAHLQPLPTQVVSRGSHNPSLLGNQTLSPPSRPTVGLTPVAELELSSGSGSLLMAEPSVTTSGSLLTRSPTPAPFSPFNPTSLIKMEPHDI", "details": "protein: recombinant; tags: N-terminal GST; dsDNA, one strand shown", "how_it_was_run": "as §1"}, "ELK4": {"target": "T3, ELK4 (Homo sapiens, UniProt P28324-2 1-405)", "T3 sequence": "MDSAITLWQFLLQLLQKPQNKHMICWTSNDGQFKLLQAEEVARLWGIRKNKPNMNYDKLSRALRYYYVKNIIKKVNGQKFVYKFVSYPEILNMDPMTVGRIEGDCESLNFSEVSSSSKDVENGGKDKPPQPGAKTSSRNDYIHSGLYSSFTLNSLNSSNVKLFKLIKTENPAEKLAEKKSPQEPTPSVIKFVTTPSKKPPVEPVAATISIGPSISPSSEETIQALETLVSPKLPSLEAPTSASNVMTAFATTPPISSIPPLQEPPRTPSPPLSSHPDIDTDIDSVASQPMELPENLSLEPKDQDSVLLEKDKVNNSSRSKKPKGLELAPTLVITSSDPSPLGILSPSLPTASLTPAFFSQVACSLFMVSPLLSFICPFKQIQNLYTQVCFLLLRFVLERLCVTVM", "details": "protein: recombinant; tags: N-terminal GST; dsDNA, one strand shown", "how_it_was_run": "as §1"}, "ETV2": {"target": "T4, ETV2 (Homo sapiens, UniProt O00321 1-342)", "T4 sequence": "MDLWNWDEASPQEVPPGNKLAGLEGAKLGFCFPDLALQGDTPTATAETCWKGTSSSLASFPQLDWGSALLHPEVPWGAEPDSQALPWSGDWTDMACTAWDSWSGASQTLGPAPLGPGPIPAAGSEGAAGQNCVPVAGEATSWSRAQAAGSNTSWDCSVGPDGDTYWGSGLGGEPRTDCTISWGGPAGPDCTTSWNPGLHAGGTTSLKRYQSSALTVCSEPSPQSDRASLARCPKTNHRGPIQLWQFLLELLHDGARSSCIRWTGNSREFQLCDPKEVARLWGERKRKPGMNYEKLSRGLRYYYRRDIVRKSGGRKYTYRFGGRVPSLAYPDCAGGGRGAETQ", "details": "protein: recombinant; tags: N-terminal GST; dsDNA, one strand shown", "how_it_was_run": "as §1"}, "ELF3": {"target": "T5, ELF3 (Homo sapiens, UniProt P78545 1-371)", "T5 sequence": "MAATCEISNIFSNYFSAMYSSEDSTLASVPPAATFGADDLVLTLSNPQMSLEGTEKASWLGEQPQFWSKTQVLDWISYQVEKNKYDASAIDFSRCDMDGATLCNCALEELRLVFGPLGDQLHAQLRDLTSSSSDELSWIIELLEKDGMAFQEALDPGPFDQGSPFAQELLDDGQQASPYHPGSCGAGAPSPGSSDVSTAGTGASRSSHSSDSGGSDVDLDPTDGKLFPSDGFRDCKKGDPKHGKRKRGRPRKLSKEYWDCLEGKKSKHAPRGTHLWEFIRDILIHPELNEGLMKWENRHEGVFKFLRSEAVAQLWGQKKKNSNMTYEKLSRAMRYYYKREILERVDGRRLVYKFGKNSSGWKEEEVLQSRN", "details": "protein: recombinant; tags: N-terminal GST; dsDNA, one strand shown", "how_it_was_run": "as §1"}, "CRX": {"target": "CRX (Homo sapiens, UniProt O43186 1-299)", "sequence (O43186 whole entry)": "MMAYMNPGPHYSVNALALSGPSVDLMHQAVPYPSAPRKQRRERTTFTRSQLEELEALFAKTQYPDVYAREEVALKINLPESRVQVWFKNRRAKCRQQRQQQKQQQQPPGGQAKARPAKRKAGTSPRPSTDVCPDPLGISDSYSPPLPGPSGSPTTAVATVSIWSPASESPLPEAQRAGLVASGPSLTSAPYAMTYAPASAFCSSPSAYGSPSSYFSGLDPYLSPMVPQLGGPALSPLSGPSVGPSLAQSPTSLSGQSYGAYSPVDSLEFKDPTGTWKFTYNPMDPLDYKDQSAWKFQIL", "details": "protein: recombinant; tags: N-terminal GST; dsDNA, one strand shown", "how_it_was_run": "as §1"}, "ETV1": {"target": "ETV1 (Homo sapiens, UniProt P50549 1-477)", "sequence (P50549 whole entry)": "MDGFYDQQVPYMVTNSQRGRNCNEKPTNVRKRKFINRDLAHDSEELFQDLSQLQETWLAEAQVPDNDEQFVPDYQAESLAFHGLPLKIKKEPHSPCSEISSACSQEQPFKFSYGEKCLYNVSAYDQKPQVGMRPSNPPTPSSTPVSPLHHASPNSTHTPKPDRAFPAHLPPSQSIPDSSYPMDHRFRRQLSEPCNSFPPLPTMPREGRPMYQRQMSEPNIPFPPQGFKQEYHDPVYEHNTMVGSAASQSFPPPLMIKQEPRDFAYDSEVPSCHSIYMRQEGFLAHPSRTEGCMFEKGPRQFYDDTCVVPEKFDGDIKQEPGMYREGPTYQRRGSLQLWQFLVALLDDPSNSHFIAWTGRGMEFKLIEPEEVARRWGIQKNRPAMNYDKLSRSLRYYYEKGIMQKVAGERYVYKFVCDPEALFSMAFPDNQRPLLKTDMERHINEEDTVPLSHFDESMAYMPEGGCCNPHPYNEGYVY", "details": "protein: recombinant; tags: N-terminal GST; dsDNA, one strand shown", "how_it_was_run": "as §1"}}}
{"sequence": "TTACAT", "values": [{"measurement": "binding signal", "setting": "FEV", "result": "1.3 fold enrichment (6-mer frequency, TF over GST control)"}, {"measurement": "binding signal", "setting": "ETV5", "result": "1.31 fold enrichment (6-mer frequency, TF over GST control)"}, {"measurement": "binding signal", "setting": "HSF1", "result": "1.45 fold enrichment (6-mer frequency, TF over GST control)"}, {"measurement": "binding signal", "setting": "SPIC", "result": "1.34 fold enrichment (6-mer frequency, TF over GST control)"}, {"measurement": "binding signal", "setting": "ELF4", "result": "1.34 fold enrichment (6-mer frequency, TF over GST control)"}, {"measurement": "binding signal", "setting": "ELK4", "result": "1.34 fold enrichment (6-mer frequency, TF over GST control)"}, {"measurement": "binding signal", "setting": "ETV2", "result": "1.43 fold enrichment (6-mer frequency, TF over GST control)"}, {"measurement": "binding signal", "setting": "ELF3", "result": "1.4 fold enrichment (6-mer frequency, TF over GST control)"}, {"measurement": "binding signal", "setting": "CRX", "result": "1.81 fold enrichment (6-mer frequency, TF over GST control)"}, {"measurement": "binding signal", "setting": "ETV1", "result": "1.39 fold enrichment (6-mer frequency, TF over GST control)"}]}
